High-throughput results from PubChem BioAssay.
HT1080 IDH1KD tx – HT-1080 IDH1 knockdown cell toxicity (counter line); HT-1080 IDH1 knockdown viability, ATP luminescence, 48 h; Potency, µM (doses to about 46.1 µM), inactives show top-dose activity, negative = toxicity, hits mostly cytotoxic; 360,000 tested, 2% active; AID 686971;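 also: potency is read from the fitted curve at half-maximal effect; 0% = DMSO wells and -100% = cell-free medium wells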
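Using the IDH1-knockdown HT-1080 line run in the same batch and compound series as the NT line, viability after 48 h at 37 °C was determined by CellTiter-Glo luminescence and expressed as % activity.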
DT40 TDP1 no CPT – qHTS for Inhibitors of human tyrosyl-DNA phosphodiesterase 1 (TDP1): qHTS in cells in absence of CPT; DT40 Tdp1-/- hTDP1 cells, no CPT, ATP luminescence, 48 h; Potency, µM (doses to about 46.2 µM), for inactives: at the top dose activity change, negative = growth inhibition, most hits filed as inhibitors; 420,000 tested, 15% active; AID 686978, 2013; also: potency is read from the fitted curve at half-maximal effect; nearly all actives have a fitted effect of over 55% in size
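Growth of hTDP1-complemented DT40 Tdp1-knockout cells is measured by ATP luminescence after at least 48 hr compound exposure at 37 °C, with DMSO substituting for the 20 nM CPT used in the parallel screen.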
HT1080-NT tox – kills 2HG-producing HT-1080-NT fibrosarcoma cells; HT-1080-NT fibrosarcoma viability, CellTiter-Glo ATP luminescence, 48 h; Potency, µM (titrated, usually from 46.1 µM), for inactives: at the highest dose activity, negative = less viability, hits mostly cytotoxic; 360,000 tested, 1.6% active;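 also: NT is the 2HG producing partner of a matched IDH1 knockdown line; potency is read from the fitted curve at half-maximal effect; 0% = DMSO-treated cells and -100% = media-only wells without cells; nearly all actives have a fitted effect of over 55% in size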
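Compounds were tested in concentration-response format on HT-1080-NT cells for 48 hours at 37 degrees C. Cell viability came from CellTiter-Glo luminescence; curves were classified by r2, response magnitude and activity.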
DT40 TDP1 CPT – DT40-hTDP1 cell growth loss with CPT. chicken DT40 Tdp1-/-;hTDP1 cells + 20 nM CPT, ATP luminescence, 48 h. Potency, µM (series often up to 46.2 µM), for inactives: at the top dose activity change, negative = growth inhibition, most hits filed as inhibitors. 420,000 tested, 12% active. AID 686979; also: potency is read from the fitted curve at half-maximal effect; nearly all actives have a fitted effect of over 55% in size
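Chicken DT40 Tdp1-/- cells complemented with human TDP1, 400 cells/well, exposed to compounds plus 20 nM camptothecin for at least 48 h at 37 C; viability read as ATP content by CellTiter-Glo luminescence.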
IL-1B inflam inh – inflammasome signaling inhibition, IL-1 beta readout. THP-1 LPS/ATP IL-1B secretion, AlphaLISA, 16 h; active compounds read low. activity change, % at 57.5 µM. 360,000 tested, 4.7% active. AID 743279; in the data active = activity change below about -50%; inconclusive = mostly about -30% to -49%
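Secreted IL-1B measured by AlphaLISA bead assay after 16 h compound exposure of THP-1 cells; compounds (final up to 57.5 uM) added 1 h before LPS (250 ng/mL) and ATP (1.25 mM) stimulation; lower signal means less secretion.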
* = called active by the depositor; i = inactive; u = inconclusive; x = no result given; [ ] = remark or other dose. Compounds with a hit are over-represented: about 19% of the library has one in this group of screens. Unless noted, calls follow the shape of the dose curve; as a rule, active = well fitted curve in the direction sought with a large enough effect; inconclusive = small, poorly fitted or top-dose-only effect, or another doubt; inactive = no such curve, though single readings can be large; an effect the other way counts as inactive or inconclusive. Unless noted, % is scaled to controls: 0 for no effect and ±100 for the full control effect.

SMILES	HT1080 IDH1KD tx	DT40 TDP1 no CPT	HT1080-NT tox	DT40 TDP1 CPT	IL-1B inflam inh
COc1ccccc1C=NNC(=O)NN=Cc1ccccc1OC	-21%	u	-19%	-13%	-17
Cc1ccc(C)c(OCCC(=O)N2CCN(S(=O)(=O)c3cc(C)ccc3C)CC2)c1	-1%	u	-4%	u	-4
CCOc1ccccc1Nc1nnc(SCC(=O)NC(=O)c2cccn2C)s1	-8%	-11%	-4%	-15%	-6
COc1ccc(S(=O)(=O)N2CCN(Cc3nc4ccc(C)cc4o3)CC2)cc1Cl	x	u	x	18µM*	x
COc1ccc(NC(=O)C(c2ccccc2)n2c(=O)c(-c3ccco3)nc3ccccc32)cc1 (centres undefined)	-28%	9.2µM*	-16%	10µM*	-9
CCOCC(=O)Nc1nc2ccc(OCC)cc2s1	-13%	u	-6%	u	-14
CCOCC(=O)Nc1nnc(COc2ccc(Cl)cc2)s1	-14%	23µM*	-6%	16µM*	-15
C[C@H]1O[C@H](O[C@H]2[C@H](O)[C@@H](O)[C@@H](O[C@H]3[C@H](O)[C@@H](O)[C@H](O)O[C@@H]3CO)O[C@@H]2CO)[C@H](O)[C@@H](O)[C@@H]1N[C@H]1C=C(CO)[C@@H](O)[C@H](O)[C@H]1O	x	11%	x	9%	x
CCC(C)N1CCC(Oc2ccc(C(=O)NCc3ccccn3)cc2)CC1 (centres undefined)	-5%	-12%	0%	-8%	i
COc1ccc(CN2C[C@H](Sc3nc4ccccc4[nH]3)C[C@H]2C(=O)N(C)C)c2ccccc12	x	-16%	x	10%[9.04 µM]	x
COc1ccccc1N1CCN(C2CCCN(Cc3cc(F)cc(F)c3)C2)CC1 (centres undefined)	-1%	-13%	6%	-20%	14
CC(C)(O)C#Cc1ccc(C(=O)NCCN2Cc3ccccc3OC(c3ccccc3F)C2)o1 (centres undefined)	x	-28%	x	10%[9.04 µM]	x
CCOc1ccc(NC(=O)C2CCN(S(=O)(=O)c3ccc4c(c3)oc(=O)n4C)CC2)cc1	x	-12%	x	-14%	x
CC1SCC(NC(=O)c2cccc(Cl)c2)CS1 (centres undefined)	2%	12µM*	8%	15µM*	7
O=C(NCCNC(=O)c1ccc(Cl)cc1Cl)c1ccc(Cl)cc1Cl	15%	-8%	3%	u	40
Cc1nn(C(C)C(=O)NCCc2cccs2)c(=O)c2nn(-c3ccccc3)c(C)c12 (centres undefined)	10%	4%	-14%	10%	6
COc1ccc(Br)cc1CNC(=O)Cc1c(C(=O)O)[nH]c2ccc(Cl)cc12	-1%	-19%	-6%	5%	19
O=C(CCNC(=O)C1CCN(S(=O)(=O)c2ccccc2)CC1)NCc1ccc(Cl)cc1Cl	-8%	u	-21%	21µM*	-22
Cc1ccc(Sc2ccc(N3CCC(C(=O)Nc4ccc(C)c(F)c4)CC3)nn2)cc1	x	u	x	-9%	x
O=[N+]([O-])c1cccc(CSC2=NCCN2S(=O)(=O)c2ccccc2)c1	6%	-28%	1%	u	u
COc1ccc(CC(=O)NC2CC(=O)N(c3ccc(C)c(C)c3)C2)cc1OC (centres undefined)	x	-22%	x	-9%	x
CCC(=O)c1ccc(N2CCN(C(=O)c3ccccc3)CC2)c(F)c1	-4%	7.3µM*	13%	18µM*	29
Cc1ccc(C)c(/C=N/NC(=S)NC(C)C)c1	19%	5.8µM*	26%	5.8µM*	5
CC(C)(C)C(=O)Nc1nc2c(s1)CN(Cc1ccccc1)CC2	12%	18µM*	-6%	u	-12
CC(=O)c1sc2c(c1C)c(=O)n(-c1ccc(Cl)cc1)c(=O)n2Cc1ccc(Cl)cc1	x	8.2µM*	x	8.2µM*	x
SMILES	HT1080 IDH1KD tx	DT40 TDP1 no CPT	HT1080-NT tox	DT40 TDP1 CPT	IL-1B inflam inh
CN(Cc1ccccc1)C(=O)CSc1nc2ccccc2n1Cc1ccccc1F	x	6.5µM*	x	u	x
O=C1CNC(=O)N1CC(O)Cn1c2ccccc2c2ccccc21 (centres undefined)	4%	5%	4%	-22%	-11
CC(C)C(=O)Nc1ccc2c(c1)nc(CCN1CCN(c3ccccn3)CC1)n2C	-1%	-9%	21%	22%	9
O=C(CNC(=O)c1ccccc1Cl)N/N=C/c1ccc([N+](=O)[O-])s1	23µM*	21µM*	u	21µM*	-56*
Cc1cc(C)c2c(c1)cc(C)c1nnc(SCC(=O)Nc3ccc(S(=O)(=O)N4CCCCC4)cc3)n12	-16%	21µM*	-8%	u	1
O=C1CCN(Cc2ccccc2)CCN1[C@H](CO)Cc1ccccc1	7%	-12%	-1%	-3%	12
CC(C)N(C(=O)CSc1nc2ccc(Cl)cc2[nH]1)c1ccccc1	x	23µM*	x	u	x
CCC(=O)N1CCc2cc(-c3csc(NC(=O)c4ccco4)n3)ccc21	29%	13µM*	u	u	10
COc1cccc(C(O)c2nccn2Cc2ccccc2)c1OC (centres undefined)	5%	u	12%	u	-6
CCc1nc2ccc(C(=O)NCc3cccs3)cn2c1N(C)Cc1nccs1	-9%	21µM*	4%	u	-54*
CCN(CC(=O)Nc1c(F)cccc1F)C(=O)c1cccc(S(=O)(=O)N2CCc3ccccc3C2)c1	-11%	u	-6%	u	-1
Cc1cccc(-c2ocnc2C(=O)Nc2ccccc2NC(=O)c2ccccn2)c1	u	0.29µM*	18µM*	0.92µM*	u
CCCCN(CC)CCNC(=S)Nc1ccc2nc(N3CCN(C)CC3)cc(C)c2c1	u	18µM*	26µM*	u	-55*
COC(=O)c1c(NC(=O)c2ccccc2)sc(C(=O)c2ccccc2)c1C	u	15µM*	u	16µM*	20
CCCCNC(=O)CCCn1c(=O)c2ccccc2n(Cc2cccc(Cl)c2)c1=O	x	23µM*	x	23µM*	x
CCOC(=O)C1CSC(CC(=O)Nc2ccc(Cl)cc2)C(=O)N1 (centres undefined)	-10%	-16%	-12%	-1%	3
O=C(/C=C/c1ccccc1)Nc1nc2n(n1)C(c1ccc(Cl)cc1)C=C(c1ccccc1)N2 (centres undefined)	x	23µM*	x	21µM*	x
